# Pf growth 96h – Primary qHTS for delayed death inhibitors of the malarial parasite plastid, 96 hour incubation. P. falciparum luciferase reporter growth, 96 h. actives 6.9% (n = 320,000). Potency, µM (highest dose often 28.7 µM), for the others: at the top dose activity change, negative = inhibition, most hits filed as inhibitors. AID 504834, 2011
#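 P. falciparum expressing integrated firefly luciferase, in erythrocytes at 2% hematocrit, 0.05% parasitemia, incubated with compounds 96 h at 37 C, 5% CO2. Growth inhibition read as loss of luminescence; two-generation exposure targets delayed-death apicoplast inhibitors.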
# AMA1 RON2 block – qHTS for Inhibitors of AMA1-RON; Towards Development of Antimalarial Drug Lead: Primary Screen. Plasmodium falciparum AMA1 (3D7) - RON2 peptide interaction. AlphaScreen AMA1-biotinylated RON2 peptide binding. Potency, µM (highest dose often 58.2 µM), for the others: top-dose activity change, negative = inhibition, hits mostly inhibitors. actives 0.2% (n = 360,000);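 note: 0% = vehicle wells and -100% = peptide control; nearly all actives have a fitted effect of over 45% in size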
#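 AMA1 (3D7) with his tag at 25 nM final met compounds first, then biotinylated RON2 peptide at 25 nM; detection used donor plus acceptor beads, 10 µg/mL apiece, read by AlphaScreen after 30 min at room temperature.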
# VACV Venus inh – qHTS for Stage-Specific Inhibitors of Vaccinia Orthopoxvirus: Venus Reporter Primary qHTS; Vaccinia virus Venus reporter expression, fluorescence; Potency, µM (highest dose often 36.5 µM), for inactives: top-dose activity change, negative = inhibition, most hits filed as inhibitors; actives 0.46% (n = 330,000); calls by dose curve; tested in A549 cells; note: nearly all actives have a fitted effect of over 30% in size
# Pf growth 48h – Primary qHTS for delayed death inhibitors of the malarial parasite plastid, 48 hour incubation; P. falciparum luciferase growth in erythrocytes, 48 h; Potency, µM (highest dose often 28.7 µM), inactives show at the highest dose activity change, negative = inhibition, actives largely listed as inhibitors; actives 5.9% (n = 310,000); AID 504832, 2011
#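 First compound was added to culture medium, then infected red cells at 0.1% parasitemia and 2% hematocrit (final). After incubation at 37 C under 5% CO2, luciferase detection reagent was dispensed and light output recorded.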
# Vaccinia mCherry – qHTS for Stage-Specific Inhibitors of Vaccinia Orthopoxvirus: mCherry Reporter Primary qHTS. Potency, µM (doses to about 36.5 µM), for the others: top-dose activity change, negative = inhibition, actives largely listed as inhibitors. AID 720579, 2013. Vaccinia virus mCherry reporter infection, fluorescence. actives 0.63% (n = 310,000); calls by dose curve; tested in A549 cells; note: nearly all actives have a fitted effect of over 35% in size
# Active calls of the source: *; i = inactive; ? = inconclusive; · = no result given; [ ] = remark or other dose. This is a sample that favours compounds with a hit; in the whole collection about 8.7% have one here. Unless noted, calls come from the whole dose curve; as a rule, active = well fitted curve in the direction sought with a large enough effect; inconclusive = small, poorly fitted or top-dose-only effect, or another doubt; inactive = no such curve, though single readings can be large; an effect the other way counts as inactive or inconclusive. Unless noted, % is set by controls: 0 for no effect and ±100 for the full control effect; potency is the fitted concentration of half-maximal effect.
SMILES,Pf growth 96h,AMA1 RON2 block,VACV Venus inh,Pf growth 48h,Vaccinia mCherry
Cc1ccc(-n2c(=O)[nH]c3cc(C(=O)NCc4ccccc4)ccc3c2=O)cc1,·,·,-10.2%,·,-10.3%
COCCNc1c2c(c(C#N)c3nc4ccccc4n13)CCCC2,?,35.6%,-2.6%,1.65µM*,i
Cc1[nH]n(-c2nc(-c3ccc(Cl)cc3)cs2)c(=O)c1N=Nc1ccc(O)cc1,6.57µM*,38.1%,-15.3%,?,-15.2%
COc1ccc(-c2cn(CCc3c[nH]c4ccccc34)nn2)cc1,9.28µM*,25.6%,?,11.8%,?
Cc1ccc(C(=O)Nc2ccccc2-c2ccccc2)cc1[N+](=O)[O-],22.8%,-6.0%,·,7.2%,·
CCN(CC)CCC(=O)N1c2ccccc2CCc2ccc(NC(=O)OC)cc21,?,-1.6%,·,5.0%,·
COc1ccc([N+](=O)[O-])cc1-n1cccc1,194.8%,?,-4.3%,9.6%,-9.6%
O=C(O)c1ccccc1SC1CC(=O)N(c2ccccc2)C1=O (stereo not given),2.08µM*,-4.2%,-4.4%,-3.7%,-8.6%
O=C(C1COc2ccccc2O1)N(Cc1cccnc1)c1nc2ccc(Cl)cc2s1 (stereo not given),·,·,-18.5%,·,-25.5%
CCC(=Nc1ccccc1OC)C1=C(O)CC(c2ccccc2)CC1=O (stereo not given),0.415µM*,-4.6%,-7.6%,-23.4%,i
Cc1[nH]c2ccccc2c1/C=N/Nc1ccccn1,10.4µM*,·,·,0.0%,·
CCc1c(C)sc2c1CCN(C(=O)Nc1ccccc1Cl)C2c1ccc(OC)cc1 (stereo not given),·,·,9.2%,·,-13.8%
CCCCNc1c(-c2ccc(SC3CCCCC3)c(OC)c2)nc2ccc(Cl)cn12,2.08µM*,-0.4%,-15.7%,8.28µM*,-11.1%
CC(=O)N(C)C1=C(O)c2ccccc2C(=O)C1=O,?,7.4%,·,4.0%,·
COc1ccccc1N1CCN(/N=C/c2ccc([N+](=O)[O-])cc2)CC1,10.4µM*,-10.8%,·,33.9%,·
COc1cccc(N2CC(NC(=O)C(c3ccccc3)c3ccccc3)CC2=O)c1 (stereo not given),·,·,-8.8%[7.34 µM],·,-5.7%[7.34 µM]
COc1cc(CNc2ccc3[nH]c(=O)[nH]c3c2)cc(Br)c1OCc1ccccc1F,-10.5%,-9.5%,?,·,6.31µM*
COc1ccc(-c2nsc3c(SCc4ccccc4)ncnc23)cc1,1.85µM*,2.7%,-10.8%,19.2%,i
CCN(CC)c1ccc(NC(=O)c2cnn(-c3ccccc3)c2-n2cccc2)c(C)c1,·,·,?,·,-17.9%
Cc1cc(NC(=O)c2ccc(Br)o2)cc(-c2nc3ccccc3o2)c1O,·,·,1.8%,·,-8.5%
O=[N+]([O-])c1ccc(S(=O)(=O)N2CCN(C3CCN(Cc4ccccc4)CC3)CC2)cc1,25.8%,-10.5%,-15.5%,?,-9.9%
CCN(CCCNC(=O)CNC(=O)c1nn(-c2ccc(OC)c(OC)c2)c(=O)c2ccccc12)c1ccccc1,?,-12.8%,-1.1%,11.7µM*,-1.0%
CCOC(=O)C(NC(=O)NCc1ccc(OC)cc1)(OCC)C(F)(F)F (stereo not given),9.28µM*,0.0%,-6.8%,-7.4%,-16.9%
CCOc1cc(/C=C/C(=O)c2ccc3c(c2)OCCO3)ccc1OCC(=O)N(C)C,?,-25.8%,10µM*,?,10µM*
CCN1C=C(C(=O)OC)C(c2cccc(OC)c2OC)C(C(=O)OC)=C1,36.6%,5.9%,-3.8%,?,i
SMILES,Pf growth 96h,AMA1 RON2 block,VACV Venus inh,Pf growth 48h,Vaccinia mCherry
Cc1ccccc1N(Cc1cc(=O)[nH]c2ccccc12)C(=O)CCl,1.85µM*,·,·,4.65µM*,·
COCCNC(=O)c1[nH]c2cc(C)ccc2c1Sc1ccc(Cl)cc1,·,·,-13.3%,·,-7.3%
CCCCNS(=O)(=O)c1cc(-c2nn(C)c(=O)c3ccccc23)ccc1C,14.3%,-8.4%,-23.9%,13.1µM*,-1.0%
Cc1ccc2c(=O)cc(C(=O)Nc3ccc(S(=O)(=O)N(C)Cc4ccccc4)cc3)oc2c1,·,·,?,·,-17.3%
CCCCP(=O)(O)c1ccccc1,?,5.2%,·,25.0%,·
Cc1ccc(S(=O)(=O)c2nc(-c3cccs3)oc2SC(C)c2ccccc2)cc1 (stereo not given),·,·,-7.6%,·,-10.0%
Cc1nn(CC(=O)NCc2ccc(N(C)C)cc2)c(=O)c2nn(-c3ccccc3)c(C)c12,·,·,-7.2%,·,-14.5%
CN(C)c1ccc(/C=C/c2ccnc3c(O)ccc(O)c23)cc1,·,·,-12.2%,·,0.0%
COc1ccc(N2CCN(c3cc(C)c4ccc(C)cc4n3)CC2)cc1,-0.4%,?,-14.2%,-19.3%,-0.5%
CCN1C(=O)[C@H]2[C@@H](c3ccc(-c4ccc(C(C)=O)cc4)c(OC)c3)N3CCCC[C@@]3(C(=O)OC)[C@H]2C1=O,·,-1.4%,-26.3%,·,i
O=C(C[n+]1csc2ccccc21)c1ccc(I)cc1,·,·,-10.4%,·,-11.8%
Clc1ccc(N2N=C(c3cccs3)CC2c2ccco2)cc1 (stereo not given),2.62µM*,182.9%,0.0%,38.5%,·
OCCNc1nc(Nc2ccccc2)nc2ccccc12,45.7%,-0.9%,?,?,·
N#CCCN1CCN(CCC#N)CC1,18.7%,11.4%,-7.3%,8.0%,-11.5%
COc1ccccc1CNC(=O)CSc1cc(C)[nH]c(=O)n1,·,·,-4.8%,·,-15.5%
O=C(NC(CC(=O)N1CCN(c2ccc([N+](=O)[O-])cc2)CC1)c1ccccc1)c1ccccc1Cl (stereo not given),11.7µM*,-2.0%,-14.7%,?,-16.2%
COc1ccc(C(C#N)=C2C=CC(=NO)C(C)=C2Cl)cc1,·,3.16µM*,-3.2%,·,-16.8%
COC(=O)c1sccc1S(=O)(=O)N1CCN(c2cccc(C)c2C)CC1,·,·,-5.2%,·,-14.5%
CCc1cccc(NS(=O)(=O)c2ccc3c(c2)N(CC(=O)OC)C(=O)CS3)c1,·,·,-9.3%,·,-8.2%
Cc1ccc(C(C)(C)C)cc1S(=O)(=O)N1CCC(C(=O)N2CCN(c3ccc(O)cc3)CC2)CC1,10.4µM*,-10.5%[11.6 µM],-15.2%,3.7µM*,-8.7%
O=C(OCc1ccccc1)c1cccnc1,15.1µM*,·,·,?,·
OCCN(CC(O)Cn1ccc2ccccc21)CC(O)Cn1ccc2ccccc21 (stereo not given),11.3%,-6.6%,-21.0%,?,-29.0%
COC(=O)C1=C(c2ccc(C(C)=O)cc2)C[C@@H]2CC[C@H]1N2C(=O)NCc1ccc2c(c1)OCO2,3.29µM*,12.1%,-6.5%,11.7µM*,i
Cc1c(C(=O)NCC(C)(C)N2CCOCC2)cnn1-c1nccc(-c2cccs2)n1,·,·,-9.2%,·,-11.6%
Cc1ccc(C)c(N(CC(=O)Nc2cc(Cl)ccc2Oc2ccccc2)S(C)(=O)=O)c1,14.7µM*,-4.6%,?,?,·

# From PubChem
